TDP1 cell noCPT = qHTS for Inhibitors of human tyrosyl-DNA phosphodiesterase 1 (TDP1): qHTS in cells in absence of CPT. DT40 Tdp1-/- hTDP1 cells, no CPT, ATP luminescence, 48 h. Potency, µM (top dose mostly 46.2 µM), for inactives: at the highest dose activity change, negative = growth inhibition, most hits filed as inhibitors. hit rate 15% among 420,000; also: nearly all actives have a fitted effect of over 55% in size
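Cells were dispensed at 400 per well, compounds added by pin tool, plates incubated ≥48 hr at 37 °C, then CellTiter-Glo added for 30 min at room temperature before luminescence reading. Line: DT40 Tdp1-/- complemented with hTDP1; camptothecin omitted.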
KB-3-1 tox = KB-3-1 parental cell cytotoxicity. KB-3-1 viability, CellTiter-Glo ATP luminescence, 72 h. Potency, µM (doses to about 46.1 µM), most hits filed as cytotoxic. hit rate 1.4% among 400,000. AID 1347075; also: nearly all actives have a fitted effect of over 60% in size
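Cells are dispensed, compounds pinned in, plates held at 37 °C for 72 h, then CellTiter-Glo is added and luminescence read after 10 minutes. Cell line: parental KB-3-1 in phenol-red-free DMEM, 10% FBS.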
HT1080-NT tox = kills 2HG-producing HT-1080-NT fibrosarcoma cells | hit rate 1.6% among 360,000 | Potency, µM (top dose mostly 46.1 µM), inactives show at the top dose activity, negative = less viability, hits mostly cytotoxic | HT-1080-NT fibrosarcoma viability, CellTiter-Glo ATP luminescence, 48 h;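 also: NT is the 2HG producing partner of a matched IDH1 knockdown line; 0% = DMSO-treated cells and -100% = media-only wells without cells; nearly all actives have a fitted effect of over 55% in size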
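HT-1080-NT; 750 cells/well; 5% FBS RPMI; 48 h compound, 37 degrees C; CellTiter-Glo luminescence; curve fitting and curve-class assignment.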
DT40 TDP1 CPT = DT40-hTDP1 cell growth loss with CPT. hit rate 12% among 420,000. AID 686979. chicken DT40 Tdp1-/-;hTDP1 cells + 20 nM CPT, ATP luminescence, 48 h. Potency, µM (titrated, usually from 46.2 µM), for the others: at the highest dose activity change, negative = growth inhibition, hits mostly inhibitors; also: nearly all actives have a fitted effect of over 55% in size
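Chicken DT40 Tdp1-/- cells complemented with human TDP1, 400 cells/well, exposed to compounds plus 20 nM camptothecin for at least 48 h at 37 C; viability read as ATP content by CellTiter-Glo luminescence.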
HT1080 IDH1KD tx = kills HT-1080 cells with IDH1 knockdown; hit rate 2% among 360,000; Potency, µM (highest dose often 46.1 µM), inactives show at the top dose activity, negative = toxicity, usual class: cytotoxic; HT-1080 IDH1 knockdown viability, ATP luminescence, 48 h;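 also: 0% = DMSO wells and -100% = cell-free medium wells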
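CellTiter-Glo luminescence after 48 h compound exposure at 37 degrees C of IDH1-knockdown HT-1080 cells in 5% FBS RPMI. %Activity scaled between DMSO wells and cell-free media wells, with curves fitted and assigned curve classes.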
KB-V1 MDR tox = KB-V1 MDR subline cytotoxicity; AID 1347076; hit rate 3.4% among 400,000; KB-V1 MDR cells viability, CellTiter-Glo, 72 h; Potency, µM (titrated, usually from 46.1 µM), actives largely listed as cytotoxic; also: nearly all actives have a fitted effect of over 60% in size
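qHTS viability screen in drug-selected KB-V1 MDR cells: 72 h compound treatment at 37 degrees C, ATP luminescence end point.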
* = called active by the depositor; i = inactive; u = inconclusive; x = no result given; ! = not confirmed by another sample; [ ] = remark or other dose. The list is not random: actives were taken first. Their share in the collection is about 19%. Calls follow the shape of the dose curve; as a rule, active = well fitted curve in the direction sought with a large enough effect; inconclusive = small, poorly fitted or top-dose-only effect, or another doubt; inactive = no such curve, though single readings can be large; an effect the other way counts as inactive or inconclusive. Unless noted, % is scaled to controls: 0 for no effect and ±100 for the full control effect; potency is read from the fitted curve at half-maximal effect.

SMILES | TDP1 cell noCPT | KB-3-1 tox | HT1080-NT tox | DT40 TDP1 CPT | HT1080 IDH1KD tx | KB-V1 MDR tox
O=C(CN1CCN(C(C(=O)Nc2ccc(Cl)cc2C(F)(F)F)c2ccccc2)CC1)NC1CC1 (configuration not stated) | u | i | 16%[9.24 µM] | u | -4% | u
Cc1cccc[n+]1C1C(c2ccccc2)C(C#N)=C(C(=C=[N-])C#N)NC1(O)C1CC1 (configuration not stated) | u | i | 2% | 23µM* | -13% | i
O=C(COc1ncnc2ccc(Br)cc12)Nc1ccc(N2CCOCC2)cc1 | 0% | i | 5% | -12% | 9% | i
CC1=C(C(=O)N2CCCCCC2)CC(CC(=O)NC2CCCCC2)C(=O)N1Cc1ccc(F)cc1 (configuration not stated) | u | x | -18% | u | -16% | i
COc1ccc(CCCNC(=O)C2Cc3c(-c4cccc(NC(C)=O)c4)ccnc3O2)cc1 (configuration not stated) | 3.7µM* | 6.5µM* | u | 5.8µM* | u | u
COC(=O)C[C@H]1C[C@@H]2c3cc(NC(=O)Nc4ccc(F)cc4)ccc3O[C@@H]2[C@@H](CO)O1 | -9% | i | 21% | -4% | -10% | u
CC1=C(C(=O)OCc2ccccc2)C(c2cccc(Cl)c2Cl)CC(=O)N1 (configuration not stated) | -29% | i | x | u | x | i
Cc1sc2nc3ccc(N4CCCC4)nn3c(=O)c2c1C | u | u | -1% | u | 1% | 16µM*
Cc1cccc(CN2C(=O)c3ccccc3S(=O)(=O)c3ccc(C(=O)N(C)Cc4ccccc4)cc32)c1 | u | i | x | 16µM* | x | u
Cc1ccc(NC(=O)CCC(=O)N2CCSc3ccccc32)cc1Cl | u | x | x | 16µM* | x | x
O=C1CSC(=Nc2cccc(C(=O)O)c2)N1 | -3% | i | 5% | 21% | 14% | i
O=C(Nc1ccn(CC(=O)N2CCN(c3ccccn3)CC2)c(=O)n1)OCc1ccccc1 | -27% | i | 30% | 9% | 1% | u
CCn1c(SCC(=O)N2CCCCC2)nc2c(c1=O)SC(C)C2 (configuration not stated) | u | i | 13% | u | 2% | i
CC(=O)c1ccc(N2CCN(c3ccnc4cc(Cl)ccc34)CC2)cc1 | 3.7µM* | i | 0% | u | -4% | i
O=C(C[n+]1cc(Br)cc(Br)c1)c1ccc2ccccc2c1 | u | i | x | -24% | x | i
CC(C)(C)c1ccc(CC(=O)N2CCC2(C)C(=O)Nc2cccc3cccnc23)cc1 (configuration not stated) | 23µM* | i | u | u | u | i
CCCC(=O)OC1CC(C)N(C(=O)c2ccccc2)c2ccc(C)cc21 (configuration not stated) | 23µM* | i | 1% | u | -4% | u
CCOC(=O)[C@]12CCC=C1N(Cc1ccc(Cl)cc1Cl)C(=O)[C@H](CC(=O)NCc1cccc3ccccc13)C2 | 23µM* | i | -27% | u | -23% | u
COc1ccc(OC)c(NC(=O)c2cc(-c3cc(C)c(C)cc3O)n[nH]2)c1 | u | i | -15% | 0% | -8% | i
CCOc1cc(NC(=O)C2CCCCC2)c(OCC)cc1NC(=O)c1ccco1 | u | i | 1% | 7.3µM* | 10% | u
Cc1ccc(CSc2nc3ccsc3c(=O)n2Cc2ccccn2)cc1 | 16µM* | i | 1% | u | -10% | u
O=C(/C=C/c1ccco1)NC(=S)Nc1ccc(N2CCCC2)cc1 | 15µM* | u | u | 23µM* | u | u
Cc1ccc(C)c2[nH]c(=O)c(CN(Cc3nnnn3C3CCCCC3)CC3CCCO3)cc12 (configuration not stated) | 23µM* | i | -20% | 15µM* | u | i
O=C1CC(N2CCN(C3CC(=O)N(CCc4ccccc4)C3=O)CC2)C(=O)N1CCc1ccccc1 (configuration not stated) | u | i | -20% | u | 2%[9.24 µM] | u
O=S(=O)(c1ccccc1)N1CCC2(CCCN(Cc3nccs3)C2)CC1 | u | x | x | 3% | x | x
SMILES | TDP1 cell noCPT | KB-3-1 tox | HT1080-NT tox | DT40 TDP1 CPT | HT1080 IDH1KD tx | KB-V1 MDR tox
CCc1nc(N2CCC3(CC2)OCCO3)c2nnn(Cc3ccccc3Cl)c2n1 | 16µM* | i | 0% | u | -12% | i
CCC(C)Sc1cccc(-c2nc3cc(C)ccn3c2NC2CCCCC2)c1 (configuration not stated) | 15µM* | u | 12µM* | 16µM* | 18µM* | 16µM*!
COCCCNC(=O)c1cc(C(=O)c2ccccc2Br)c[nH]1 | -28% | i | -6% | 6% | -4% | i
Cc1ccc2oc(-c3ccc(C)c(NC(=O)COc4ccc(Cl)cc4C)c3)nc2c1 | -11% | u | x | -22% | x | i
CCCCCc1cc(O)c2c(C)cc(=O)oc2c1 | 16µM* | u | -29% | 23µM* | u | u
COc1ccc2c(c1)CCc1c(C(=O)NCc3cccnc3)noc1-2 | u | u | 13% | -25% | -1% | 8.2µM*
Cc1ccc(Nc2ncnc3onc(C)c23)cc1Cl | u | i | x | u | x | i
CCCCN(CC)CCNC(=O)c1cc2c(-c3ccc(Cl)cc3)nn(C)c2s1 | u | u | 21µM* | u | 21µM* | 23µM*
CN(Cc1ccccc1)c1ccc(-c2nc(-c3ccncc3)no2)cc1[N+](=O)[O-] | 18µM* | i | x | 21µM* | x | i
CC1CCN(CCCCOc2cccc(C(C)C)c2)CC1 | u | i | 1% | 16µM* | -3% | i
CC1Cc2ccccc2N1C(=S)Nc1ccc(S(N)(=O)=O)cc1 (configuration not stated) | u | u | -3% | u | -2% | 18µM*
Cc1cc(C)c2[nH]c(=O)c(CN(CC3CCCO3)C(=O)C3CCCO3)cc2c1 (configuration not stated) | -7% | i | 12% | -14% | 10% | i
Cc1nn(-c2cccc(Cl)c2)c2nc(C(F)(F)F)[nH]c(=O)c12 | 29µM* | i | u | u | u | i
CC1(C)C[C@H](O)[C@@]23C[C@@H](OC2=O)[C@]2(C)C(=CCC4[C@@]5(C)CC[C@H](O)C(C)(C)C5CC[C@]42C)[C@@H]3C1 (some centres not stated) | u | i | 26% | -10% | 8% | i
COc1cc(C2CC(=O)c3c([nH]c(C(=O)OCC4CCCCC4)c3C)C2)cc(OC)c1OC (configuration not stated) | 1.6µM* | x | x | 1.3µM* | x | x
O=c1cc(CSc2nnc(Nc3ccccc3F)s2)nc2sccn12 | 23µM* | u | u | u | 18µM* | 16µM*

Assay outcomes as filed in PubChem BioAssay.
